Screening results deposited in PubChem BioAssay by NMMLSC.
A selection: hits, their analogues and other compounds. The true share with any hit is near 1.2%.
RGS8-Gao = regulators of human RGS8-Galphao interaction. P09471. multiplexed bead flow cytometry, RGS8-Galphao binding; actives lie on both sides. response (percent of control binding), % at 10 µM. 0.34% of 220,000 active. AID 1423; in the data active = response below about 60% or above about 140%; inactive = in between;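 also: Galphao activated as the GDP aluminium fluoride complex binding bead-coupled RGS8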
Target sequence (P09471 whole entry, looked up): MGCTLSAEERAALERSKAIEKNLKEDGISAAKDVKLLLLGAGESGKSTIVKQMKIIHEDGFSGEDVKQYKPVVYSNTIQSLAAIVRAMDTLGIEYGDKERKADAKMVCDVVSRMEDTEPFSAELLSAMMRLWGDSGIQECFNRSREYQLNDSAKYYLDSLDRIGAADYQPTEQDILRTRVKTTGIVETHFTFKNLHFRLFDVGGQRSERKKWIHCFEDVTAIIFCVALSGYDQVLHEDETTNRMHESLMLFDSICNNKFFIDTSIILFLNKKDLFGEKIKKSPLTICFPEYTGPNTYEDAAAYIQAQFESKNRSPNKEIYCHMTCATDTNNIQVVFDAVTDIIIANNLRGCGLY
RGS16-Gao = RGS16-Galphao interaction regulator (human); O15492+P09471; bead-based flow cytometry RGS16-Galphao binding, fluorescence; actives lie on both sides; binding response (% of control), % at 10 µM; 0.38% of 220,000 active; AID 1441; call rule not given here;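 also: Galphao activated by GDP with aluminum fluoride before binding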
Target sequence (O15492 whole entry, looked up): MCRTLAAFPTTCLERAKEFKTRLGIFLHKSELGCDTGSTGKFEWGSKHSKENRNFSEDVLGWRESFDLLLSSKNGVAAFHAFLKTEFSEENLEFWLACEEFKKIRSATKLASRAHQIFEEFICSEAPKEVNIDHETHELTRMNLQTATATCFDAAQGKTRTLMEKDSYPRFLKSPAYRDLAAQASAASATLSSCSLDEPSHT
Target sequence (P09471 whole entry, looked up): as the sequence (P09471 whole entry, looked up) above
RGS7-Gao = modulates binding of RGS7 to human Galphao | Multiplexed bead flow cytometry; actives lie on both sides | binding response (% of control), % at 10 µM | 0.35% of 220,000 active | AID 1439; in the data active = binding response below about 49% or above about 150%; inconclusive = no clear call, values can overlap the other calls; inactive = in between;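 also: fluorescent Galphao held in activated GDP-AlF4 state binding bead-coupled RGS7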
Avidin bead fluor = compound fluoresces at 488/530 nm on avidin beads; 0.38% of 220,000 active; AID 1775; compound fluorescence 488/530 nm, flow cytometry; hits give high values; fluorescence (KMESF) at 10 µM; in the data active = fluorescence above about 47
RGS4-Gao reg = human RGS4-Galphao interaction regulation; Multiplexed bead flow cytometry, RGS4-Galphao binding; actives lie on both sides; binding response (% of control), % at 10 µM; 0.33% of 220,000 active; AID 1415; in the data active = binding response below about 49% or above about 150%; inactive = in between;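 also: fluorescent Galphao activated with aluminum fluoride binding bead-coupled RGS4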
GSH fluor = compound fluoresces at 488/530 nm on GSH beads; GSH beads flow cytometry, compound fluorescence 488/530 nm; hits give high values; fluorescence (KMESF) at 10 µM; 0.25% of 190,000 active; in the data active = fluorescence above about 89;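 also: glutathione beads carrying GST-tagged Bcl family fusion proteins plus one bare bead set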
Numbers stand for hits.

Cc1ccccc1N/C(SCc1ccc(Cl)cc1)=C(/C#N)C(=O)NCc1ccco1 was read as RGS8-Gao inactive, RGS16-Gao inactive, RGS7-Gao inactive, Avidin bead fluor 115, RGS4-Gao reg inactive and GSH fluor inactive.
`CC(C)OP(=O)(OC(C)C)C(O)c1ccc(N(C)C)cc1` (centres undefined) gave RGS8-Gao inactive, RGS16-Gao inactive, RGS7-Gao inconclusive, Avidin bead fluor inactive and RGS4-Gao reg inactive.
Screening C=CCn1c2ccccc2c2nnc(SCC(=O)NC(C(=O)OC)C(C)C)nc21 (centres undefined) returned RGS8-Gao inactive, RGS16-Gao inactive, RGS7-Gao inactive, Avidin bead fluor 119, RGS4-Gao reg inactive and GSH fluor inactive.
For COc1cc(C(=O)N2CCN(C(=O)CC(C)C)CC2)cc(OC)c1OC the results were RGS8-Gao inactive, RGS16-Gao inactive, RGS7-Gao inactive, Avidin bead fluor 120, RGS4-Gao reg inactive and GSH fluor inactive.
For Cc1c(NS(C)(=O)=O)c(=O)n(-c2ccccc2)n1C the results were RGS8-Gao inactive, RGS16-Gao inactive, RGS7-Gao inactive, Avidin bead fluor inactive, RGS4-Gao reg inactive and GSH fluor 252.
For Cc1cc(C(=O)CSc2nnc(-c3ccccc3)n2Cc2ccc3c(c2)OCO3)c(C)n1C the results were RGS8-Gao inactive, RGS16-Gao inactive, RGS7-Gao inactive, Avidin bead fluor inactive, RGS4-Gao reg inactive and GSH fluor inactive.
`CCCCOCC(O)Cn1c(C)nc2ccccc21` (centres undefined) gave RGS8-Gao inactive, RGS16-Gao inactive, RGS7-Gao inactive, Avidin bead fluor inactive, RGS4-Gao reg inactive and GSH fluor 261.
`CCCCOc1ccc(-c2nc(SCC(N)=O)n[nH]2)cc1` gave RGS8-Gao inactive, RGS16-Gao inactive, RGS7-Gao inactive, Avidin bead fluor inactive, RGS4-Gao reg inactive and GSH fluor inactive.
For COC(=O)CSc1nsc(SCC(=O)OC)c1C#N the results were RGS8-Gao inactive, RGS16-Gao inactive, RGS7-Gao inactive, Avidin bead fluor 52, RGS4-Gao reg inactive and GSH fluor inactive.
Screening Cc1ccc(-c2ccc(CCC(=O)O)n2Cc2ccco2)cc1 returned RGS8-Gao inactive, RGS16-Gao inactive, RGS7-Gao inactive, Avidin bead fluor 49, RGS4-Gao reg inactive and GSH fluor inactive.
`Cc1ccc(-c2nc(-c3cccnc3)no2)cc1` gave RGS8-Gao inactive, RGS16-Gao inactive, RGS7-Gao inactive, Avidin bead fluor 56, RGS4-Gao reg inactive and GSH fluor inactive.
`Cc1ccc(-c2nn(-c3ccccc3)cc2/C=C2\SC(=S)N(CC(=O)O)C2=O)cc1` gave RGS8-Gao inactive, RGS16-Gao inactive, RGS7-Gao inconclusive, Avidin bead fluor inactive and RGS4-Gao reg inactive.
Cc1cccc(OCc2nnc(SCC(=O)NCCc3ccccc3)o2)c1 was read as RGS8-Gao inactive, RGS16-Gao inactive, RGS7-Gao inactive, Avidin bead fluor inactive, RGS4-Gao reg inactive and GSH fluor 243.
`CCOc1ccc(N2C(=O)CC(SCCN)C2=O)cc1` (centres undefined) gave RGS8-Gao inactive, RGS16-Gao inactive, RGS7-Gao inactive, Avidin bead fluor inactive, RGS4-Gao reg inactive and GSH fluor 267.
`COc1cccc(C(=O)Nc2c(C)n[nH]c2C)c1` gave RGS8-Gao inactive, RGS16-Gao inactive, RGS7-Gao inactive, Avidin bead fluor 55, RGS4-Gao reg inactive and GSH fluor inactive.
`C=CCNC(=O)c1ccc(Cn2c(=S)[nH]c3cc4c(cc3c2=O)OCO4)cc1` gave RGS8-Gao inactive, RGS16-Gao inactive, RGS7-Gao inactive, Avidin bead fluor 47, RGS4-Gao reg inactive and GSH fluor inactive.
Screening CC(C)CN1CCNC(=O)C1CC(=O)NCCCN1CCCc2ccccc21 (centres undefined) returned RGS8-Gao inactive, RGS16-Gao inactive, RGS7-Gao inactive, Avidin bead fluor inactive, RGS4-Gao reg inactive and GSH fluor inactive.
For O=C(COC(=O)c1cccc(S(=O)(=O)N2CCc3ccccc3C2)c1)NCc1ccco1 the results were RGS8-Gao inactive, RGS16-Gao inactive, RGS7-Gao inactive, Avidin bead fluor inactive, RGS4-Gao reg inactive and GSH fluor 256.
COCCOc1ccc(C(F)(F)F)cc1NC(=O)c1ccc(C)cc1 was read as RGS8-Gao inactive, RGS16-Gao inactive, RGS7-Gao inactive, Avidin bead fluor 59, RGS4-Gao reg inactive and GSH fluor inactive.
Cc1cc(C)n(-c2nnc3c4ccccc4n(C)c3n2)n1 was read as RGS8-Gao inactive, RGS16-Gao inactive, RGS7-Gao inconclusive, Avidin bead fluor inactive and RGS4-Gao reg inactive.
COc1ccc(OC)c(C(=O)CSc2nc3ccccc3n2CC(=O)NC(C)(C)C)c1 was read as RGS8-Gao inactive, RGS16-Gao inactive, RGS7-Gao inactive, Avidin bead fluor inactive, RGS4-Gao reg inactive and GSH fluor 270.
For CCOc1cc(/C=C/C(=O)OCC(=O)NC2CCS(=O)(=O)C2)ccc1OCc1ccccc1 (centres undefined) the results were RGS8-Gao inactive, RGS16-Gao inactive, RGS7-Gao inactive, Avidin bead fluor inactive, RGS4-Gao reg inactive and GSH fluor inactive.
Screening Cc1cc(NC(=O)CSc2nnc3ccccn23)no1 returned RGS8-Gao inactive, RGS16-Gao inactive, RGS7-Gao inconclusive, Avidin bead fluor inactive, RGS4-Gao reg inactive and GSH fluor inactive.
Screening Cc1c(NC(=O)c2cccs2)cccc1C(=O)O returned RGS8-Gao inactive, RGS16-Gao inactive, RGS7-Gao inactive, Avidin bead fluor inactive, RGS4-Gao reg inactive and GSH fluor inactive.
`CCOC(=O)c1c(C)[nH]c(C(=O)Cn2nnc(-c3ccccc3Cl)n2)c1C` gave RGS8-Gao inactive, RGS16-Gao inactive, RGS7-Gao inactive, Avidin bead fluor inactive, RGS4-Gao reg inactive and GSH fluor inactive.
`Cc1cccc(-n2nnnc2SCC(=O)c2cc(C)n(CC3CCCO3)c2C)c1` (centres undefined) gave RGS8-Gao inactive, RGS16-Gao inactive, RGS7-Gao inactive, Avidin bead fluor inactive, RGS4-Gao reg inactive and GSH fluor 263.
Screening CCOc1ccc(C(=O)Nc2ccccc2N2CCCC2)cc1 returned RGS8-Gao inactive, RGS16-Gao inactive, RGS7-Gao inactive, Avidin bead fluor inactive, RGS4-Gao reg inactive and GSH fluor inactive.
`COc1ccc(S(=O)(=O)Nc2ccc(N3CCOCC3)nc2)cc1` gave RGS8-Gao inactive, RGS16-Gao inactive, RGS7-Gao inconclusive, Avidin bead fluor inactive, RGS4-Gao reg inactive and GSH fluor inactive.
For COc1ccc(C(CCNCc2ccc(N(C)C)cc2)C(C)C)cc1 (centres undefined) the results were RGS8-Gao inactive, RGS16-Gao inactive, RGS7-Gao inconclusive, Avidin bead fluor inactive and RGS4-Gao reg inactive.
C=C1SC(=Nc2c(C)cccc2Cl)N(C(=O)c2sc3ccccc3c2Cl)C12CCCCC2 was read as RGS8-Gao inactive, RGS16-Gao inactive, RGS7-Gao inconclusive, Avidin bead fluor inactive and RGS4-Gao reg inactive.
